# High-throughput results (PubChem BioAssay)
# Shown is part of a subset that was picked to be rich in hits.
# Pf Dd2 growth: Plasmodium falciparum Dd2 growth inhibition | P. falciparum Dd2 growth, SYBR Green, 72 h | AID 1347417 | Potency, µM (doses to about 28.9 µM), inactives show at the top dose activity, negative = inhibition, actives largely listed as inhibitors | hit rate 4.3% among 120,000; active = well fitted inhibition curve with a large enough effect;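 note: plate controls were DMSO vehicle for no effect and reference drug for full effect; nearly all actives have a fitted effect of over 65% in size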
#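 Readout: SYBR Green fluorescence, 485 nm excitation, 535 nm emission, after ~16 h lysis at 37C. Before that, Dd2-infected red cells (2.5% hematocrit) grew 72 h with compound, 29 uM top final concentration.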
# An asterisk follows results filed as active; i = inactive; [ ] = remark or other dose. Potency is the fitted concentration of half-maximal effect.
SMILES,Pf Dd2 growth
COC(=O)[C@@H]1Cc2c([nH]c3ccccc23)[C@@H]2C[C@@H](NCCNC(C)=O)C[C@@H](c3ccc(F)c(F)c3)N12,0%
CCn1cc(C(=O)N2CCN(c3cc(C)ccc3C)CC2)c(=O)c2cc(S(=O)(=O)N3CCCCC3)ccc21,12%
CC(C)CN1C(=O)c2ccccc2C(C(=O)NC(C)C)C12CCCCC2 (stereo not drawn),2%
CN(Cc1cccc(-c2nn[nH]n2)c1)c1cc(C2CC(N)C2)ncn1 (stereo not drawn),-13%
CCc1nc2c(c(-c3ccc(Cl)cc3)n1)CCN(C(=O)c1ccccn1)CC2,-3%
O=C(NCc1ccccc1)N1CC(n2cc(C(=O)N3CCOCC3)nn2)C1,-6%
Cn1cc(-c2ccccc2OC(F)(F)F)c2nc(CN3CCNC(=O)C3)cn2c1=O,-12%[44.1 µM]
CC(C)C[C@@H]1N[C@H](C(=O)NCc2ccco2)Cc2cn(Cc3nccn3C)c3cccc1c23,-16%
CCCOc1ccc(Nc2cc(C)nc(C)n2)cc1,0%
NC(=O)[C@@H]1CN(C(=O)c2cccc(F)c2)C[C@H]1COc1ccccc1,-24%
Cc1cc(C(=O)N2CCOC[C@H](Oc3cnccn3)C2)c(C(F)(F)F)o1,-3%[44.1 µM]
CCn1c2c(c(=O)n1-c1ccccc1)CCN(Cc1cncc(OC)c1)C2,i
Cc1ccccc1NS(=O)(=O)C1CCS(=O)(=O)C1 (stereo not drawn),0%
O=C(NCc1ccco1)C1CCN(C(=O)c2ncn3c2COC(c2ccc(F)cc2)C3)CC1 (stereo not drawn),-17%
COC(=O)CNC(=O)N1CC(c2nnc(-c3ccncc3)o2)C2(CCOCC2)C1 (stereo not drawn),24%
Cc1ccc2nc(N(Cc3cccnc3)C(=O)C3COc4ccccc4O3)sc2c1 (stereo not drawn),6%
COc1ccccc1C(=O)Nc1ccc([C@H]2OCC(=O)N(Cc3ccccc3)[C@@H]2CO)cc1,-9%
CC(NC(=O)c1ccc(OC2CCN(S(=O)(=O)N(C)C)CC2)cc1)c1ccc(F)cc1 (stereo not drawn),-14%
CC(C)c1ccc(NC(=O)C(Cc2ccccc2)n2cccc2)cc1 (stereo not drawn),i
CCN1CCN(C(=O)C2CCc3nc(N4CCN(C(=O)C5CCC5)CC4)sc3C2)CC1 (stereo not drawn),-2%
COc1ccc(Cl)cc1NC(=O)CCC1CCCN(C(=O)Cn2cccn2)C1 (stereo not drawn),-8%
CCCCc1cc(C[C@H]2CNCC[C@H]2CC(=O)NCc2ccccc2)no1,-13%[44.1 µM]
O=C1CSC2(C(=O)N(Cc3ccccc3F)c3ccccc32)N1c1cccc(C(F)(F)F)c1 (stereo not drawn),7.1µM*
Cn1cc(CN2C[C@H](C(=O)Nc3nccs3)C[C@@H]2c2cccc(C(F)(F)F)c2)cn1,-26%[44.1 µM]
Cc1ccc(-n2nc(C)c3c(C(=O)O)cc(C)nc32)cc1,5%
SMILES,Pf Dd2 growth
COc1ccc(Cl)cc1C(=O)NCC(c1ccc(N(C)C)cc1)N1CCOCC1 (stereo not drawn),33%[5.79 µM]
CNC(=O)[C@@H]1C[C@@H](n2cc(C(C)(C)NC(=O)CC3CCCC3)nn2)CN1,-10%
O=c1oc2ccc(Br)cc2cc1-c1csc(-c2ccccc2)n1,23%
Cc1oc(C(O)c2cccc(O)c2)nc1C(=O)NCc1ccccc1 (stereo not drawn),i
O[C@H]1[C@H](NCc2cccc(C(F)(F)F)c2)[C@@H](c2ccc(N3CCOCC3)nc2)C[C@H]1O,i
COc1ccc(CN2CCC3(CN[S+](=O)([O-])c4ccccc4N3)C2)cc1 (stereo not drawn),i
Cc1cccc(NC(=O)N2CCCC(Cn3cnc4cccnc43)C2)c1 (stereo not drawn),-17%
COc1ccc(-c2nc3scc(CCNC(=O)c4cc(OC)cc(OC)c4)n3n2)cc1,7.1µM*
Cc1ccc(-n2ncc(C(=O)NC3CCN(Cc4ccccc4)CC3)c2C2CCN(C(=O)OC(C)(C)C)CC2)cc1C,i
CCc1cccc(C)c1NC(=O)C1CCN(S(=O)(=O)c2cc(Br)cc3c2N(C(C)=O)CC3)CC1,-25%
CCOc1ccc(C(=O)c2cn(CC(=O)Nc3ccc(OC)cc3)c3cc4c(cc3c2=O)OCCO4)cc1,25%
CCc1noc(-c2cn(C3CCN(C(=O)COc4ccc(F)cc4)C3)nn2)n1 (stereo not drawn),i
COc1ccc(Cl)cc1NC(=O)N(C)CC1CCOCC1,-25%
COc1cccc(CC(=O)N[C@@H](Cc2ccccc2)C(=O)N2CCCOCCNC(=O)CC2)c1,i
O=C(Cc1cccs1)N1CCC(n2cc(-c3nc(C4CC4)no3)nn2)C1 (stereo not drawn),i
Cc1ccc(-c2ncc(NC(=O)c3ccccc3F)cn2)cc1,i
COCC(=O)NC[C@H]1Cn2c(-c3ccc(Cl)cc3)cnc2CO1,i
COc1cc(CN2CCC(C)(C#N)CC2)ccc1OCC(O)CN1CCOCC1 (stereo not drawn),1%
CCc1ccc(CSc2nc(-c3ccc(OC)cc3)nc3c2Cc2c(CO)cnc(C)c2O3)cc1,-6%
COc1ccc(C(=O)N2CCN(C(=O)COc3ccc(C)cc3)CC2)cc1OC,24%
COc1ccc(CC(=O)N2CCc3cc(OC)c(OC)cc3C2COc2ccc(OC)cc2)cc1 (stereo not drawn),7.9µM*
CCc1noc(-c2ccn3c(CNC(=O)c4ccccc4F)nnc3c2)n1,-27%
CCSc1ncc(Cl)c(C(=O)N2CCN(c3ccccc3OC)CC2)n1,34%
Cc1c(Cl)cccc1NC(=O)CN(CCc1ccccc1)S(=O)(=O)c1ccccc1,1%
O=C(CN1C(=O)C2(SCC(=O)N2c2cccc(Cl)c2)c2ccccc21)NC1CCCCC1 (stereo not drawn),13µM*
SMILES,Pf Dd2 growth
CCn1c(=O)n(CC)c2cc(N3CCCCC3)c(NC(=O)Nc3cc(Cl)ccc3OC)cc21,8.9µM*
CCN(CC)C(=O)CN1C(=O)NC(c2ccccc2OC)C2=C1COC2=O (stereo not drawn),-8%
COc1ccc(CCNc2nc(SCc3cccc(F)c3)nc3ccccc23)cc1OC,-18%
COc1ccc(-n2ncc(C(=O)Nc3ccc4c(c3)OCO4)c2C2CCN(C(=O)OC(C)(C)C)CC2)cc1,6.3µM*
CCNc1ncnc2sc3c(c12)CCN(C(=O)CCOC)C3,-14%
COc1ccc(Nc2ncnc3sc4c(c23)CCCC4)cc1,4%
CCOc1ccc(C(=O)N2CCC3(CC2)CC(O)CCO3)cc1 (stereo not drawn),-8%
CC(=O)N1Cc2ccccc2OC2(CCN(C(=O)c3cccc4[nH]ccc34)CC2)C1,-14%
COc1ccc(C2C=C(c3ccccc3)Nc3nc(NC(=O)c4ccc(C)cc4)nn32)cc1 (stereo not drawn),13µM*
FC(F)(F)c1cccc(C2=NOC3(CCN(Cc4ccccc4)CC3)C2)c1,-28%
CCOc1ccc(NC(=O)N2CCC(c3ccc(C)cc3)C2)cc1 (stereo not drawn),i
Cc1cccc(CNC(=O)c2ccc3c(c2)N(C)C2CCCN2C3=O)c1 (stereo not drawn),10µM*
Clc1ccccc1C1(c2ccnc(C3CC3)n2)CCNCC1,2.2µM*
Cc1ccc(-c2cc(C(=O)N3CCC(Cc4nncn4C(C)C)CC3)c3ccccc3n2)cc1C,5µM*
O=C(NC[C@H]1O[C@@H](CO)[C@@H](O)[C@H]1N1CCCCC1)c1ccccc1,-23%[44.1 µM]
CNC(=O)c1nnn2cc(C)[nH]c(=O)c12,53%
COc1ccc(N2C(=O)C3(CCCCC3)C2C(=O)NCCCN2CCCC2=O)cc1 (stereo not drawn),-12%
COc1ccccc1N1CCN(c2ncccc2-c2nc(-c3ccc(Cl)cc3)no2)CC1,36%
